# Laboratory results as given in PubChem BioAssay.
# Values without a mark were called inactive.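 Rule for the calls: active = viability increase at or above a cutoff of the median across tested compounds plus 3 SD (cut at about 8.5% in these data, passing the limit was not always enough); inconclusive = some gains above the cutoff, reason not given; inactive = the rest.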
# Assay: doxorubicin toxicity protection in MRP-1 cells – H69AR cells, CellTiter-Glo, duplicate, MRP-1 activator project, pilot screen (AID 807);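 note: compound pretreatment 18-22 h then 72 h combined with doxorubicin; 0% = doxorubicin alone and 100% = vehicle without doxorubicin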
# Conditions: H69AR viability with doxorubicin, CellTiter-Glo luminescence; at 10 µM; active compounds read high
row,Structure (SMILES),viability increase
1,CCOC(=O)N1CCC(NC(=O)CS(=O)(=O)Cc2nc(-c3ccc(C)cc3)oc2C)CC1,0.42%
2,COc1ccc(OC)c(C2CC(=O)N3CN(c4ccccc4F)CSC3=C2C#N)c1 (centres undefined),-1.77%
3,CC(=O)C1=C(C)N=c2s/c(=C/c3ccc4c(c3)OCO4)c(=O)n2C1c1ccc(N(C)C)cc1 (centres undefined),-1.24%
4,Cc1c(N=Cc2ccco2)c(=O)n(-c2ccccc2)n1C,-1.15%
5,O=S(=O)(c1ccc(Br)cc1)N1CCN(c2cc(-c3ccccc3)nc3ncnn23)CC1,-5.82%
6,Cn1c(NC(=O)Cc2cccs2)cc(=O)n(C)c1=O,-0.45%
7,CCOC(=O)c1c(NC(C)=O)no[n+]1[O-],-2.24%
8,COc1ccc(N(CC(=O)N2CC=C(c3ccccc3)CC2)S(=O)(=O)c2c(C)noc2C)cc1,-4.79%
9,C=CCn1c(C)c(C(C)=O)c(SC)nc1=S,-1.99%
10,COc1ccc(N(CC(=O)Nc2cc(OC)ccc2OC)S(=O)(=O)c2c(C)nn(C)c2C)cc1,-4.82%
11,COc1ccc(C2C(C(=O)NCCN(C)C)c3ccccc3C(=O)N2C)cc1OC (centres undefined),-0.77%
12,CC(C)N1CCc2c(sc(NC(=O)c3ccc(S(=O)(=O)N4CCOCC4)cc3)c2C#N)C1,-2.2%
13,COC(=O)c1c(NC(=O)CSc2nnnn2-c2ccccc2)sc2c1CCC(C)C2 (centres undefined),-1.07%
14,COC(=O)CC1Oc2ccccc2N(Cc2ccccc2)C1=O (centres undefined),-0.13%
